Most compounds without a hit are left out; they make up all but 2.8% or so of the library.
Platelet DG rel: inhibitors of platelet dense granule secretion, primary screen, cell-based, MLPCN, human platelets; AID 1663, 2009; actives 0.22% (n = 300,000); inhibition, %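 (compounds screened at 7.5 µM in platelet-rich plasma)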; human platelet-rich plasma, SFLLRN dense granule ATP release, luminescence;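 active = mean replicate score, as percent of positive control, at or above 50; inconclusive = mean below 50 but at least one replicate at or above 50; inactive = mean and every replicate below 50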
p-CIP stab down: p/CIP-EGFP fusion destabilizers, primary screen, fluorescence, F442A cells; Q05BA5; 16 h; decrease of EGFP signal, % at 10 µM; actives 0.01% (n = 290,000); AID 1984, 2009;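 active = EGFP signal decrease of at least 30% at 10 µM or well 3 SD below plate mean, unless failing retest; inactive = the rest, including hits failing retest or dose response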
AHR act: AHR activators, primary screen, cell-based, luminescence, luciferase reporter, human | actives 2.5% (n = 320,000) | AHR-responsive luciferase reporter cells | AID 2796, 2010 | activation, % at 5 µM | Aryl hydrocarbon receptor (Homo sapiens), P35869; in the data active = activation above about 47%
HIF activator: HIF pathway transcriptional activators, primary screen, cell-based, U2OS HRE-luciferase, luminescence; actives 0.32% (n = 300,000); AID 1910, 2009; activation, % at 7.5 µM (by protocol); U2OS HRE-luciferase reporter; normalized: DMSO 0%, desferrioxamine 100%;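 active = mean activation of at least 10% of the iron chelator positive control signal, with at least half of replicates also reaching 10%; inconclusive = mean and replicate majority disagree about reaching 10%; inactive = mean and most replicates under 10%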
PolyA inhibitor: polyadenylation inhibitors in yeast reporter cells, primary screen, luminescence, S. cerevisiae; S. cerevisiae SKY197-pL101 polyadenylation reporter, beta-gal luminescence; efflux-impaired pdr1/pdr3 knockout yeast; score 100 = 6 SD above DMSO; activity score, % at 12 µM; actives 0.02% (n = 300,000);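 active = lowest replicate activity score at least 50, where 100 means six control SD above control mean; inconclusive = lowest score under 50 but half or more replicates reach 50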;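 note: yeast exposed to compound for 9 h at 30 °C; higher score means more reporter readthrough which indicates perturbed polyadenylation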
Numbers stand for hits; – = inactive; ? = inconclusive; · = no result given.

SMILES	Platelet DG rel	p-CIP stab down	AHR act	HIF activator	PolyA inhibitor
CC(C)(C)OC(=O)N1CCN(C(=O)c2ncn(Cc3ccccc3)c2C(=O)N2CCN(C(=O)OC(C)(C)C)CC2)CC1	·	·	–	·	·
O=c1c2ccccc2cnn1-c1nc2ccccc2[nH]1	74	–	·	–	–
Cc1nc(Nc2ccc(Cl)cc2)c2oc3ccccc3c2n1	–	–	78	–	–
Cn1c2ccccc2c2ncn(CCCN3CCOCC3)c(=O)c21	–	–	50	–	–
O=C1c2ccccc2C(=O)N1OCc1ccccc1	–	–	90	–	–
Cc1nc2cc(N3CCCCC3)c(NC(=O)c3cccnc3)cc2c(=O)n1Cc1ccccc1	·	–	49	–	–
CCOc1ccc2[nH]c3c(N4CCC5(CC4)OCCO5)ncnc3c2c1	–	–	71	–	–
CCn1c(SCC(=O)NC(=O)c2ccccc2OC)nc2ccccc21	–	–	–	–	–
Cc1ccc(Nc2ncnc3c2oc2ccccc23)cc1	–	–	54	–	–
CCN(Cc1ccc(OC)c(F)c1)C(=O)/C=C/c1ccc(S(=O)(=O)N2CCOCC2)cc1	·	·	–	·	·
CCC(C)[C@H](NC(=O)OC(C)(C)C)C(=O)NCC1CCC(C(=O)N[C@@H](Cc2ccccc2)C(=O)O)CC1 (some centres undefined)	–	–	–	–	–
Cc1c(NC(=O)C(C)Oc2cccc(F)c2)c(=O)n(-c2ccccc2)n1C (centres undefined)	·	·	–	·	·
CCC(=O)Nc1ccc(Cl)c(NC(=O)c2ccccc2OC)c1	–	–	51	–	–
CCOC(=O)C1(Cc2ccccc2C)CCCN(C(=O)CCn2nccc2C)C1 (centres undefined)	–	–	–	–	–
Cc1cc(=O)c2ccccc2n1CC(=O)NCc1ccccc1	–	–	–	–	–
CCCc1nnc(NC(=O)CN2CCN(C)CC2)s1	–	–	–	–	–
CCc1nc(SCC(=O)c2ccc(Cl)s2)c2oc3ccccc3c2n1	–	–	60	–	–
COC(=O)c1cc(OC)c(OC)cc1NCC(=O)Nc1ccc(OC)c(OC)c1	–	–	72	–	–
O=C(COc1ccccc1Br)Nc1ccc(S(=O)(=O)N2CCCC2)cc1	·	·	–	·	·
CC(C)C(=O)Nc1cccc(-c2cnc3ccccc3n2)c1	–	–	–	–	–
Cc1cc(Nc2ccccc2Br)n2nc(C)nc2n1	–	–	–	–	–
Cc1ccc2c(c1)C(c1ccccc1)N(C(=O)c1ccc(Br)o1)CC(=O)N2 (centres undefined)	–	–	–	–	–
CN(C)S(=O)(=O)c1cc(NC(=O)COC(=O)CCSc2ccc(Cl)cc2)ccc1Cl	–	–	–	–	–
Cc1cc(Nc2ccc(C)c(Br)c2)n2nc(C)nc2n1	–	–	61	–	–
COc1ccc(C2=NN(c3ccccc3)C(c3cn(CCC(=O)O)nc3-c3ccccc3)C2)cc1 (centres undefined)	–	–	–	–	–
SMILES	Platelet DG rel	p-CIP stab down	AHR act	HIF activator	PolyA inhibitor
COc1ccc2[nH]c3c(NCCN4CCCCC4)ncnc3c2c1	–	–	–	–	–
CC(C)c1nnc(SCC(=O)N2CCc3ccccc32)n1N	–	–	–	–	–
O=C(N/N=C/c1cccs1)c1c[nH]c2ccccc12	–	–	154	–	–
CCOc1cccc(NC(=O)C2CC(=O)N(c3ccc(F)cc3)C2)c1 (centres undefined)	–	–	–	–	–
Cc1nc(Cl)sc1C(=O)Nc1ccccc1	–	–	–	–	–
CC(C)OCc1c(C(=O)Nc2nccs2)oc2ccccc12	–	–	57	–	–
COc1ccc(NC(=O)c2cc(F)cc(F)c2)cc1Cl	–	–	–	–	–
Cc1cc(C)c(S(=O)(=O)N2CCN(C(=O)CN3C(=O)NC4(CCCC4)C3=O)CC2)c(C)c1	–	–	–	–	–
Cc1cc(-c2ccccc2)nc2cc(C(=O)NCCCn3ccnc3)nn12	–	–	66	–	–
O=C(Nc1ccc(Cl)cc1Cl)NC1CCCC1	–	–	53	–	–
CCC(=O)N1CCc2cc(S(=O)(=O)CCC(=O)Nc3ccc(OC)c(OC)c3)ccc21	–	–	–	–	–

Source: PubChem (several laboratories)
